Measurements: the supplement of paper PMC3334620
Whole data set: some 33,000 sequences, median “E-score (-0.5 to 0.5)” near -0.035, cut for the highest 2% near 0.34. Shown is part of a subset that was picked to be rich in the highest values.

molecular target: T1, Mot3 (UniProt P54785); experiment: PBM E-score (8-mer binding enrichment) (E-score (-0.5 to 0.5)); higher = stronger / more preferred TF binding; conditions: protein concentration: 200 nM; construct: GST-full length
T1 sequence: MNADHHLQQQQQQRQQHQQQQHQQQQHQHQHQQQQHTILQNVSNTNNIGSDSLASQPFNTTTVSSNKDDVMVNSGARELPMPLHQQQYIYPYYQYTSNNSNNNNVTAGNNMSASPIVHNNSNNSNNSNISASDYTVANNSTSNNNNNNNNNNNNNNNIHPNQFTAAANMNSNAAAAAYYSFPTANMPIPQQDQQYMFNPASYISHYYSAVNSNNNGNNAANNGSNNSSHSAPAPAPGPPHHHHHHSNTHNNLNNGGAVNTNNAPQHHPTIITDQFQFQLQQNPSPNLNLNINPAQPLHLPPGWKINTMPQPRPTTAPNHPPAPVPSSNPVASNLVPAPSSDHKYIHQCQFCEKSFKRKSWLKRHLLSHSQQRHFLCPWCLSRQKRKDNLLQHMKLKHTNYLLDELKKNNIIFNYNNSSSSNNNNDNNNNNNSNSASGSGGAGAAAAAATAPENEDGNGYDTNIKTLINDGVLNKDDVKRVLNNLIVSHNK
Outline: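 Yeast transcription factors carrying a GST tag, as full-length proteins or DNA-binding domains, were produced by PURExpress in vitro transcription/translation. About 100-200 nM protein was applied to universal all-10-mer Agilent arrays, double-stranded by primer extension on fresh or once-stripped slides. Bound protein was detected with fluorescent anti-GST, and scans were normalised with masliner. The Universal PBM Analysis Suite gave each ungapped eight-base word, pooled with its reverse complement, an E-score, a modified Wilcoxon-Mann-Whitney statistic.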

Sequence | PBM E-score
CCGATCAC | -0.0956
ACAAAGCC | 0.0921
AAAGTGGG | -0.0287
CTCGAAAA | -0.084
GGGGCACC | -0.152
TAACATAA | 0.341
ATTGCCGA | -0.0541
GACAGCCA | -0.186
ACATAGGC | 0.373
AAAGGCGG | 0.0743
AGAAACTA | -0.0831
AGACATGC | 0.0904
TAACATGA | 0.363
CGTGTTAC | 0.308
GACATGTA | 0.355
CCTGTAAA | 0.335
AAATGTAC | 0.227
TACATGTA | 0.408
CTACACGA | 0.377
GCCCTTAC | -0.0326
CACGTGAA | 0.183
AGGCCTTC | -0.154
TAGCGGAA | -0.15
ATTACAGA | 0.24
CCTGTAAG | 0.282

Sequence | PBM E-score
TAAAGTCA | 0.0168
ATAAAGCA | -0.12
CCTATGTC | 0.172
CCCGTGTC | 0.082
TACAGTAA | 0.194
CGTTTGAG | -0.0011
AGCGTGCG | -0.185
AATTACAG | 0.27
AGGCATCC | 0.384
CACAGGAG | 0.0555
AACTTGCC | 0.204
ATAGGTAA | 0.356
GCTAGGCA | 0.446
CATGTCGA | 0.351
GGCCTAAA | 0.0327
ATCCGGTG | 0.0537
ACATGAAG | 0.344
GACTAAAC | 0.0174
GCACAACA | 0.35
AGAGCACT | -0.0229
CCCTGAAA | -0.0551
CACTCTAG | -0.145
TAAACATA | 0.284
ACACAGCG | 0.318
TGTTAAAA | 0.343

Sequence | PBM E-score
CTCGTGGA | -0.234
CCTCTTCA | -0.171
AATCTACT | -0.0291
AAGGTAAA | 0.334
ACTAGGGG | -0.223
ACAAGTGC | 0.201
GAGCGCTC | -0.331
CATGTAGC | 0.276
GAGGAACC | 0.255
CATAGGAA | 0.231
ATGCCTAC | 0.424
GCAAGGCA | 0.469
GTTAGGTA | 0.26
GGCACGCC | 0.237
CACTAGTG | -0.12
TAGAGGAA | -0.0809
CTTACGCA | 0.301
AACTTCGC | -0.0198
ACCTGATA | 0.203
GTGATAGA | -0.0161
GTGCATAA | 0.084
CCGGGTCC | -0.279
GGCAGGTA | 0.277
GACAGGCC | -0.139
GGTTTTAC | 0.154

Sequence | PBM E-score
AATCCATC | -0.21
CTTGCCTA | 0.488
AATGTTAA | 0.279
GAACACGA | 0.187
AGAGCACC | -0.233
ACATTACG | 0.271
CTCTAACA | 0.0488
CCACTACG | -0.0192
TAACACGA | 0.402
ATGCCTGG | 0.127
ACAGGAAA | 0.453
ATGACCAT | 0.0148
TAGTAATA | 0.182
AACATGTT | 0.387
GCGGACAC | -0.3
AAGCCCCT | -0.195
ATGCAGGG | -0.153
AGCGTGAA | -0.0361
GAAGGATA | -0.0542
CTCATGTC | 0.191
GAAGGAAA | 0.454
ATATGTTA | 0.284
GGGCACAC | 0.178
AGCCTGAT | 0.183
ACAACTAG | -0.0235

Sequence | PBM E-score
CCTGCAGA | 0.303
AGCGTGTC | 0.205
AGAAGGAT | 0.0925
CCAGAACG | -0.0663
TATAGGGA | -0.0815
CATGTAAC | 0.382
CCCAGGAC | -0.288
GGGAACCC | -0.279
AGTAGGAC | -0.258
ATTTACGC | 0.239
CGCTGGTC | -0.275
TACAGGAA | 0.43
CTAGGTAC | 0.26
AGTACATA | 0.362
GACTTAGA | -0.164
TATGTACA | 0.353
ATCGTGTG | 0.204
TACATACA | 0.355
CAGGAACG | 0.466
AAAGGAAA | 0.442
ATATGACG | 0.0195
GCTGTATA | 0.145
ACGGTTTG | -0.0879
CAAAGAAC | 0.197
CCAAGACG | -0.236

Sequence | PBM E-score
AATTGCGC | 0.0861
CATTGGAG | -0.179
ATACTGCC | -0.204
ACGCGCTG | 0.184
AACCTTCA | 0.215
CTTGTGTA | 0.333
AGTGCCTG | 0.49
CTAGGAAA | 0.246
CCGTGTTC | 0.27
CCAAAGTC | -0.189
GCCTGCGA | 0.35
TACACGAA | 0.359
CTTAAGCA | 0.104
CTAGGAAG | -0.108
GCCAGGAA | 0.124
TGGAAGAA | 0.00562
GTGCCTTA | 0.49
GGGCACGA | 0.163
CGACATGC | 0.279
GCACTCCC | -0.112
GAATGCAA | -0.0468
AGCCTCAA | -0.265
AAGGCTCG | 0.235
CGTTAAAA | 0.151
AATAGGCC | -0.0184

Sequence | PBM E-score
CGGAGGCA | 0.375
GCGCCTTA | 0.31
GATTGTCC | -0.0522
CAGGCTCG | 0.342
CGGCAACC | -0.0847
GCTGGATA | 0.0442
AGTTTTCA | -0.204
CATTTGGG | -0.173
CAAGTCGA | -0.156
CATGTTGC | 0.297
CGGCCACA | -0.234
CCGGTCAG | -0.335
GAGGGTGA | -0.208
CATACACG | 0.316
AAAGCGTG | 0.0569
CTAGGCAC | 0.485
GTCCTAAA | 0.125
ACTTCTGA | -0.101
CAGAGATG | 0.0978
CGACTTGC | -0.263
AGACATGG | 0.139
CGCAGGAG | -0.0652
